The source of these data is PubChem BioAssay (Tox21).

Inconclusive results are not listed. A call without a number means that no potency is given here. Active and inactive are the calls of the source. Calls follow the shape of the full dose curve.
Potency is read from the fitted curve at half-maximal effect.

Vitamin D3 receptor (Homo sapiens), sequence (P11473 whole entry, looked up): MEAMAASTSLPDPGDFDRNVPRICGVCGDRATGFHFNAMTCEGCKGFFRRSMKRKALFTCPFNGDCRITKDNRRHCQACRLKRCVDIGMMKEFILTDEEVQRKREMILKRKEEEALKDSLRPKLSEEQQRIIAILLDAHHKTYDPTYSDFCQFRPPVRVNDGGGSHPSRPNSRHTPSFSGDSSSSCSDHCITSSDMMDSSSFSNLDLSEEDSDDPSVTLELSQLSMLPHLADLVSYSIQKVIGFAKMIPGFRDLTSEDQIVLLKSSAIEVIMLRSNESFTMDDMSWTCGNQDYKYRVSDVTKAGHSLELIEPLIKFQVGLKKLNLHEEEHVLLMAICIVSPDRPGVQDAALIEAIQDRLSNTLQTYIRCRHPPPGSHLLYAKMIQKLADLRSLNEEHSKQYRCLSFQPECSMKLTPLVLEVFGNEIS

The target in the test is Vitamin D3 receptor (Homo sapiens) (UniProt P11473). Briefly: qHTS assay to identify small molecule agonists of the vitamin D receptor (VDR) signaling pathway (AID 743222). The following applies: HEK293T VDR-UAS-bla, beta-lactamase FRET ratio, 16 h; series mostly up to 63.5 µM. An excerpt:
National Center for Advancing Translational Sciences [NCATS]
NIH Chemical Genomics Center [NCGC]
U.S. Environmental Protection Agency [EPA]
National Institutes of Environmental Health Sciences [NIEHS]
National Toxicology Program [NTP]
U.S. Food and Drug Administration [FDA]
The vitamin D receptor (VDR), a member of nuclear hormone receptor superfamily, plays a critical role in calcium homeostasis and bone metabolism. It is also involved in cell differentiation and growth, and thrombogenicity.
Tox21 Assay Protocol Summary:
VDR-bla cells were dispensed at 2,000 cells/6 uL/well into black wall/clear-bottom 1536-well plates using a Multidrop Combi (Thermo Fisher Scientific, Waltham, MA) dispenser. After the assay plates were incubated at a 37C and 5% CO2 for 4 h, 23 nL of compounds dissolved in DMSO, positive controls or DMSO only was transferred to the assay plate by a Pintool station (Kalypsys, San Diego, CA). The plates were incubated at 37C and 5% CO2 for 16 h. After 1 uL of LiveBLAzerTM B/G FRET substrate was added using a Bioraptr Flying Reagent Dispenser (FRD) workstation (Beckman Coulter, Indianapolis, IN, USA), the plates were incubated at room temperature for 2 h, and fluorescence intensity was measured by an Envision plate reader (PerkinElmer, Shelton, CT).
In the case of `CC[C@H](C)COC(=O)/C=C/c1ccc(N=Cc2ccc(OC)cc2)cc1`, the Potency result was “inactive”. For `CCC(C)n1ncn(-c2ccc(N3CCN(c4ccc(OC[C@H]5CO[C@](Cn6cncn6)(c6ccc(Cl)cc6Cl)O5)cc4)CC3)cc2)c1=O` (stereo not given in full) the value was “inactive”; for `O=S(=O)(O)c1ccc(Nc2nc(Nc3ccc(/C=C/c4ccc(Nc5nc(Nc6ccc(S(=O)(=O)O)cc6)nc(N(CCO)CCO)n5)cc4S(=O)(=O)O)c(S(=O)(=O)O)c3)nc(N(CCO)CCO)n2)cc1`, 13.2 µM (active). For `O=C(Nc1ccc2c(O)c(N=Nc3ccc(N=Nc4ccc(S(=O)(=O)O)cc4)cc3)c(S(=O)(=O)O)cc2c1)c1ccccc1` the value was “inactive”; for `CCCCCC/C=C\CCCCCCCC(=O)O`, “inactive”; for `O=C(O)c1ccc2cc(C(=O)O)ccc2c1`, “inactive”.

As for `CCCC[P+](C)(CCCC)CCCC`, the Potency entry is “inactive”.

For the molecule `Clc1sc(Cl)c(Cl)c1Cl`, the Potency entry is “inactive”. For `O=c1[nH]c(=O)n([C@H]2C[C@H](O)[C@@H](CO)O2)cc1F` the value was “inactive”. For `COC(=O)Nc1nc2ccc(C(=O)c3ccccc3)cc2[nH]1` the value was “inactive”. For `CC(C)(C)C1CCC(=O)CC1` the value was “inactive”.

With `Clc1ccnc(Cl)n1`, the Potency entry is “inactive”.

As to `COc1ccc2cc1Oc1ccc(cc1)C[C@H]1c3c(cc4c(c3Oc3cc5c(cc3OC)CCN(C)[C@@H]5C2)OCO4)CCN1C`, the Potency result is “inactive”. To `C#C[C@]1(O)CC[C@H]2[C@@H]3[C@H](C)CC4=C(CCC(=O)C4)[C@H]3CC[C@@]21C` belongs “inactive”; to `CC(C)CCOC(=O)/C=C/c1ccccc1`, “inactive”; to `C#CC1(O)CC[C@H]2[C@@H]3CCC4=CCCC[C@@H]4[C@H]3CC[C@@]21C` (stereo not given in full), “inactive”. Turning to `O[C@@H]([C@H](O)[C@H](O)CBr)[C@H](O)CBr`, the Potency result was “inactive”. As to `OC1CCC(C2CCCCC2)CC1` (stereo not given), the Potency result was “inactive”. For `C=CC(C)(CCC=C(C)C)OC=O` (stereo not given) the value was “inactive”.

With `CCCCCCCC/C=C\CCCCCCCCN`, the Potency result was “inactive”. To `CN(C)CCN1CCN(c2cccc(Cl)c2)C1=O` belongs “inactive”; to `CC(=O)OCC=C(C)C`, “inactive”. For `C=CCCC(=O)/C=C/C1C(C)=CCCC1(C)C` (stereo not given) the value was “inactive”; for `CC(C)=CCNc1ncnc2c1ncn2[C@@H]1O[C@H](CO)[C@@H](O)[C@H]1O`, “inactive”.

For `CC1(C)CC(O)CC(C)(C)N1`, the Potency result was “inactive”.

For the molecule `OCC(F)(F)F`, the Potency result was “inactive”.

As for `Cc1ccc(-c2ccccc2)cc1`, the Potency entry was “inactive”.

For `CCCc1ccc(OCC(=O)N2CCN(C(=O)COc3ccc(CCC)cc3OC)CC2)c(OC)c1`, the Potency entry was “inactive”. For `CCCCC/C=C\C/C=C\CCCCCCCC(=O)O` the value was “inactive”; for `OCCN1CCN(CCCN2c3ccccc3Sc3ccc(C(F)(F)F)cc32)CC1`, “inactive”. For `CC/C=C\CCCCCO` the value was “inactive”; for `Cl[Si](Cl)(c1ccccc1)c1ccccc1`, “inactive”.

In the case of `Oc1c(I)cc(Cl)c2cccnc12`, the Potency result was “inactive”. For `Cc1c(C)c2c(c(C)c1OC(=O)c1cccnc1)CC[C@@](C)(CCC[C@H](C)CCC[C@H](C)CCCC(C)C)O2` the value was “inactive”. To `CCCCC(CC)COC(=O)CCCCC(=O)OCc1ccccc1` (stereo not given) belongs “inactive”; to `CC[N+](CC)(CC)CCOC(=O)C(C1CCCC1)C1CCCC1`, “inactive”. To `COc1cc(S(=O)(=O)O)c(C)cc1N=Nc1c(O)ccc2cc(S(=O)(=O)O)ccc12` belongs “inactive”; to `[Cl][Pt-2]([Cl])([Cl])[Cl]`, “inactive”. Take `CN(C)Cc1ccccc1O`: the Potency entry is “inactive”. To `COc1cc(C)ccc1O` belongs “inactive”.
